The target in test [1] is Death-associated protein kinase 1 (Homo sapiens) (UniProt P53355). The following applies: at 10 µM.
The target in test [2] is Death-associated protein kinase 2 (Homo sapiens) (UniProt Q9UIK4). The settings on record: at 1 µM.
Test [3] shares this target. The following applies: at 10 µM.
Test [4] concerns the target T1, Serine/threonine-protein kinase DCLK2 (Homo sapiens) (UniProt Q8N568).
T1 sequence (whole entry): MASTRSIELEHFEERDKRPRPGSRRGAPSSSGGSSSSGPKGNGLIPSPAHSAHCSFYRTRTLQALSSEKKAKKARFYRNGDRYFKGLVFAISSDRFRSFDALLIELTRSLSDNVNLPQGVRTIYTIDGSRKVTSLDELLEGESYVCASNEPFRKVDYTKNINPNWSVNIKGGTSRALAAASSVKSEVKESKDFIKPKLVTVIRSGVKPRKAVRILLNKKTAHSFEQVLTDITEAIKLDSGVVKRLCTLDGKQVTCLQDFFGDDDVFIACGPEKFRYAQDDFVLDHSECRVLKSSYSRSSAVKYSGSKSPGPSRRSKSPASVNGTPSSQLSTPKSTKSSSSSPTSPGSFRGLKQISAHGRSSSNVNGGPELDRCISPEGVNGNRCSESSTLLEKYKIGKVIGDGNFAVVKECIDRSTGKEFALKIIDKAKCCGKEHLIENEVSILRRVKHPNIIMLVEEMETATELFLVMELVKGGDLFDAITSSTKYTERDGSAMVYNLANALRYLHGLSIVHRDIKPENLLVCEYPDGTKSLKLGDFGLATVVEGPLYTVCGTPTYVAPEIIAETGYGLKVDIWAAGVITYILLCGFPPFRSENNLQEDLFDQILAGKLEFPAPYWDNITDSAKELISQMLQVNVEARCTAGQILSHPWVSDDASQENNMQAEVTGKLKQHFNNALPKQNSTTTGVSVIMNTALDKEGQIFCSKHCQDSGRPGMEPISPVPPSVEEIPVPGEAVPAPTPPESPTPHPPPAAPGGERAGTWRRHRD
The settings on record: at 1 µM.

Test [5] addresses T1, Serine/threonine-protein kinase DCLK2 (Homo sapiens). The following applies: at 10 µM.
Test [6] addresses T2, Discoidin domain-containing receptor 2 (Homo sapiens) (UniProt Q16832).
T2 sequence (whole entry): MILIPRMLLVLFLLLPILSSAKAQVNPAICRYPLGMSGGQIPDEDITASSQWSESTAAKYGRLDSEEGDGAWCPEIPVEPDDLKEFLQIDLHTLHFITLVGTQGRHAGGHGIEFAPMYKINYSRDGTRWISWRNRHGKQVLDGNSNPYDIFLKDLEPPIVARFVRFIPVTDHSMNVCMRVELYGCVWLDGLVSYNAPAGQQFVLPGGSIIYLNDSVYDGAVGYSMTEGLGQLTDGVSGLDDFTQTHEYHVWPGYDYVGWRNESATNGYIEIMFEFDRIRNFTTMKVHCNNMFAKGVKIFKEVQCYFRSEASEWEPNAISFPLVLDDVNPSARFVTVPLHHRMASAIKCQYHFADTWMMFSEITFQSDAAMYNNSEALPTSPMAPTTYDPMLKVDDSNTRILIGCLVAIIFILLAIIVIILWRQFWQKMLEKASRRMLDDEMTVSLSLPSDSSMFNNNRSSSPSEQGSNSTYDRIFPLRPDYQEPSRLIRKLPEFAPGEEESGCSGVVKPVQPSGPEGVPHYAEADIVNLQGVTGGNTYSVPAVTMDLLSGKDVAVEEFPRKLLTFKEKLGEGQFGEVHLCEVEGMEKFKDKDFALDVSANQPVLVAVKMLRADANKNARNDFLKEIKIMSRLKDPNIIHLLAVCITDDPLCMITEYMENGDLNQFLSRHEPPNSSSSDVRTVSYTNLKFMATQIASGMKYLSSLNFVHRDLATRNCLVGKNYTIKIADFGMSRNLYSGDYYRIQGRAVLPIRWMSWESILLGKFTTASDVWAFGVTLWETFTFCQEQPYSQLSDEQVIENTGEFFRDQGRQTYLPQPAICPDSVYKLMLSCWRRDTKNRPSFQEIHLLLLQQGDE
The following applies: at 1 µM.

In test [7] the target is T2, Discoidin domain-containing receptor 2 (Homo sapiens). The settings on record: at 10 µM.
Test [8] concerns the target T3, Myotonin-protein kinase (Homo sapiens) (UniProt Q09013).
T3 sequence (whole entry): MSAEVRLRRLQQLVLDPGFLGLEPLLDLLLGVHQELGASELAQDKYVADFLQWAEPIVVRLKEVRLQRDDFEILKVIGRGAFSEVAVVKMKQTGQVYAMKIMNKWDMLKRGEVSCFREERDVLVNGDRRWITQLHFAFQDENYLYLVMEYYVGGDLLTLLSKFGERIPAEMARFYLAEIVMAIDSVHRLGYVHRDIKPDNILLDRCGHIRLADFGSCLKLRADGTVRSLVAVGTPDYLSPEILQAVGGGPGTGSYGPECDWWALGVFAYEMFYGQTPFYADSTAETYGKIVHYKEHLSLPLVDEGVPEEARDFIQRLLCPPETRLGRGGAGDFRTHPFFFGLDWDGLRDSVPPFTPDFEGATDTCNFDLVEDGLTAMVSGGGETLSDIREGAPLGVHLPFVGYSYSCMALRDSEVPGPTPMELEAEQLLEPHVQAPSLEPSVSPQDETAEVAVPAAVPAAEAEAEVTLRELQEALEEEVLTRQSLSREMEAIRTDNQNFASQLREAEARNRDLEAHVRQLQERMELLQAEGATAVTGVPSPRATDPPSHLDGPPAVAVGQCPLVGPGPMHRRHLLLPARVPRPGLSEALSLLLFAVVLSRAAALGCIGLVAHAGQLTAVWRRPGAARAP
The settings on record: at 1 µM.

In test [9] the target is T3, Myotonin-protein kinase (Homo sapiens). The settings on record: at 10 µM.
For test [10], the target named is T4, Serine/threonine-protein kinase 17A (Homo sapiens) (UniProt Q9UEE5).
T4 sequence (whole entry): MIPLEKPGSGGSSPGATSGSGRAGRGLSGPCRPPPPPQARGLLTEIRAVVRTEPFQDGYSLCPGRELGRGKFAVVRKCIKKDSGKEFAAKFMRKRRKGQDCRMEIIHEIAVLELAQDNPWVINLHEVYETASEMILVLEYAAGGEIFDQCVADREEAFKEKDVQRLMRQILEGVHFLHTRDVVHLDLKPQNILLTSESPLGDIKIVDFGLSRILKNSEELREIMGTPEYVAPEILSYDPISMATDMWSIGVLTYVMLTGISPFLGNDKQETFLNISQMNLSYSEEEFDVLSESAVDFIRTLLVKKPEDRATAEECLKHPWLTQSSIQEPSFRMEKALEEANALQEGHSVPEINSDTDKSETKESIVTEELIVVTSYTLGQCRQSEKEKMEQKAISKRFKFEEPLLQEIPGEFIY
The following applies: at 1 µM.

Test [11] concerns the target T4, Serine/threonine-protein kinase 17A (Homo sapiens). The settings on record: at 10 µM.
Test [12] deals with T5, Dual specificity tyrosine-phosphorylation-regulated kinase 2 (Homo sapiens) (UniProt Q92630).
T5 sequence (whole entry): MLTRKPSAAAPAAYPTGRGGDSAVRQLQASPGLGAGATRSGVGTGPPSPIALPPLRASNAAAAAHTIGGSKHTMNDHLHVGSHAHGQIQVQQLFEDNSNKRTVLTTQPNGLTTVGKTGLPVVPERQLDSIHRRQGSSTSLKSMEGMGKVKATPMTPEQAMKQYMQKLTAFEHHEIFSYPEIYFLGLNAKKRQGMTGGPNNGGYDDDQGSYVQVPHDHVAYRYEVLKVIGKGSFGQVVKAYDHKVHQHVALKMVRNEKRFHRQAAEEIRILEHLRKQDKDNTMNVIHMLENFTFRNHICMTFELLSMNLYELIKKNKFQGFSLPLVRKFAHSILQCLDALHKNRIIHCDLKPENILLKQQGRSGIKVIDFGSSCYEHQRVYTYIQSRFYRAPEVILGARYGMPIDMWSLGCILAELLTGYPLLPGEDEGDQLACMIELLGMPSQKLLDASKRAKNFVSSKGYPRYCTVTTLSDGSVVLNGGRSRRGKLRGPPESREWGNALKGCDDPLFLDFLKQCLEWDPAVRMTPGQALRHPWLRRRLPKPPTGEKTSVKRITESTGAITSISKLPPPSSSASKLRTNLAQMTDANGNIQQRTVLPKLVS
The settings on record: at 1 µM.

The target of test [13] is T5, Dual specificity tyrosine-phosphorylation-regulated kinase 2 (Homo sapiens). The following applies: at 10 µM.
For test [14], the target named is T6, Ephrin type-A receptor 1 (Homo sapiens) (UniProt P21709).
T6 sequence (whole entry): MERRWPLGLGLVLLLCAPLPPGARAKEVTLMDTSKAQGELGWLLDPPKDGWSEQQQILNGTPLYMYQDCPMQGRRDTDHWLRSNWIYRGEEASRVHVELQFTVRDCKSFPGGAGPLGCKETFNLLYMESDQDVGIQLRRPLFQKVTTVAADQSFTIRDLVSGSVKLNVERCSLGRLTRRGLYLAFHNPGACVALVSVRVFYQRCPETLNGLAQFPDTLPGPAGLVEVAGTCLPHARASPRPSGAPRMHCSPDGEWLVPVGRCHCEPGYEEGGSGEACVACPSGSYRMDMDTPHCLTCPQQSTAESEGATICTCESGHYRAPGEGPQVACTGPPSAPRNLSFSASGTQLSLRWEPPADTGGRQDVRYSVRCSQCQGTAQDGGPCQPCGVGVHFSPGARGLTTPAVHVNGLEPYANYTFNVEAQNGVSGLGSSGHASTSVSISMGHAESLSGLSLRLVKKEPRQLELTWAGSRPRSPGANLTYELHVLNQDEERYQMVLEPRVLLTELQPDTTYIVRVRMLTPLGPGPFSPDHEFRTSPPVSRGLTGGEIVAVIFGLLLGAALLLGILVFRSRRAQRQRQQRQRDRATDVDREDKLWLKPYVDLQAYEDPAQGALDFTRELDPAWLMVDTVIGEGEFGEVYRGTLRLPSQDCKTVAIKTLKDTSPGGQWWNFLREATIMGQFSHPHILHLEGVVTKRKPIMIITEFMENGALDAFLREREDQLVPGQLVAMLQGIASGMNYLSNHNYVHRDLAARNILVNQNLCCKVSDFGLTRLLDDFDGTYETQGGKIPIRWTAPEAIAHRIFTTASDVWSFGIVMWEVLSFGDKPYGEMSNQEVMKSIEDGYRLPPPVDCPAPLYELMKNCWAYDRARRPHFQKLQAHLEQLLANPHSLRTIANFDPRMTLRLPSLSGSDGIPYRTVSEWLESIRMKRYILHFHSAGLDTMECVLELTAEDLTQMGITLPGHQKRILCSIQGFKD
The settings on record: at 1 µM.

In test [15] the target is T6, Ephrin type-A receptor 1 (Homo sapiens). The settings on record: at 10 µM.
The target in test [16] is Ephrin type-A receptor 2 (Homo sapiens) (UniProt P29317). The following applies: at 1 µM.
Test [17] has the same target. The settings on record: at 10 µM.
For test [18], the target named is T7, Ephrin type-A receptor 3 (Homo sapiens) (UniProt P29320).
T7 sequence (whole entry): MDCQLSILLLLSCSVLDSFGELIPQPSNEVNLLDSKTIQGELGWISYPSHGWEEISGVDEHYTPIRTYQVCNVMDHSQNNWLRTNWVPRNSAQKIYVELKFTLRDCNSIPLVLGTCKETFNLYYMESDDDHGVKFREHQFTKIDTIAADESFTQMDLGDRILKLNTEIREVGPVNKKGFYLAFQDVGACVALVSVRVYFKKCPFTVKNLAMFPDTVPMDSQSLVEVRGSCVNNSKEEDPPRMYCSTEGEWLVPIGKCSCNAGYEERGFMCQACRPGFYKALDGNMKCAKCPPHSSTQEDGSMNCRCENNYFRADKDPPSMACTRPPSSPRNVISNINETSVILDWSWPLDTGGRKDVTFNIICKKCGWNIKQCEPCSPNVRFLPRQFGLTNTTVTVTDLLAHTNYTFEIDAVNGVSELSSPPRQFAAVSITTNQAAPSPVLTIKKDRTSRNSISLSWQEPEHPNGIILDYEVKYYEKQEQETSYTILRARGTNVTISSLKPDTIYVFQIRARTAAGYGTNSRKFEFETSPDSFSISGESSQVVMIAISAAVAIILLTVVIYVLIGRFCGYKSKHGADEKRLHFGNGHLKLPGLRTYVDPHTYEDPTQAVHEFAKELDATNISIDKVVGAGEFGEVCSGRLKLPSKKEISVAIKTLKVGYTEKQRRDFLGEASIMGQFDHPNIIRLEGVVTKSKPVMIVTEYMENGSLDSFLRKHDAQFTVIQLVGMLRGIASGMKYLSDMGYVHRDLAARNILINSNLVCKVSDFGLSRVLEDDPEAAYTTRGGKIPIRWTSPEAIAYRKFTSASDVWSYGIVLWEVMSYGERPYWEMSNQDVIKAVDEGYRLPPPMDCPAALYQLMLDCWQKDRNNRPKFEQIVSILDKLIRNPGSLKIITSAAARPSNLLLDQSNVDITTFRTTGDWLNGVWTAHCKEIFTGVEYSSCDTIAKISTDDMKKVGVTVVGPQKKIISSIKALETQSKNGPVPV
The settings on record: at 1 µM.

Sequence of Ephrin type-A receptor 2 (Homo sapiens) (P29317 whole entry): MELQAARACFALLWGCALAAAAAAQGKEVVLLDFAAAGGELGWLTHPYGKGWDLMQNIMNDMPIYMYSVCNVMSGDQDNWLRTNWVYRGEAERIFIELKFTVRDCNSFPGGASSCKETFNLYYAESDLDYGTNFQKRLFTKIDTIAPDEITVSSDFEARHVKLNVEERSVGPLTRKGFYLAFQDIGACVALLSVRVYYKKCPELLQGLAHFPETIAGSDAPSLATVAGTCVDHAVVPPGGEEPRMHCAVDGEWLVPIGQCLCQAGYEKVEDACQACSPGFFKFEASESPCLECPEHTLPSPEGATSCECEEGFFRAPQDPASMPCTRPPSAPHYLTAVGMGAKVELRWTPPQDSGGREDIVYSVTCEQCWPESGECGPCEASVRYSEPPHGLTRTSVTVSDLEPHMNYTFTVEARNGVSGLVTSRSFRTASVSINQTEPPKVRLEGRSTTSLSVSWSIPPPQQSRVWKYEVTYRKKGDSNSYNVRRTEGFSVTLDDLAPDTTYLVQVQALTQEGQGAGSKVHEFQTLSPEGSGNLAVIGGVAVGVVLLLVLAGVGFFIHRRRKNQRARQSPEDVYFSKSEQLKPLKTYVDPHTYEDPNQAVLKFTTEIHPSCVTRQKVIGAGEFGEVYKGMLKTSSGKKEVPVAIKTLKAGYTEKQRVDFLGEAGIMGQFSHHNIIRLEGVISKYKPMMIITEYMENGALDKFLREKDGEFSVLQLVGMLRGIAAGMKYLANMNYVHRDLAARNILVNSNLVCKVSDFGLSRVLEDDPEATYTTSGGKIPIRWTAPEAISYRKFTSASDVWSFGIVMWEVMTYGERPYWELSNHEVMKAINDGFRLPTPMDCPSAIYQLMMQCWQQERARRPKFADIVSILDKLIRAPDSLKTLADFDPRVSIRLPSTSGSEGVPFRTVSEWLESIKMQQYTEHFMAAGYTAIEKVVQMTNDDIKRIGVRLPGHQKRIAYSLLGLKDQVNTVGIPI
Sequence of Death-associated protein kinase 2 (Homo sapiens) (Q9UIK4 whole entry, looked up): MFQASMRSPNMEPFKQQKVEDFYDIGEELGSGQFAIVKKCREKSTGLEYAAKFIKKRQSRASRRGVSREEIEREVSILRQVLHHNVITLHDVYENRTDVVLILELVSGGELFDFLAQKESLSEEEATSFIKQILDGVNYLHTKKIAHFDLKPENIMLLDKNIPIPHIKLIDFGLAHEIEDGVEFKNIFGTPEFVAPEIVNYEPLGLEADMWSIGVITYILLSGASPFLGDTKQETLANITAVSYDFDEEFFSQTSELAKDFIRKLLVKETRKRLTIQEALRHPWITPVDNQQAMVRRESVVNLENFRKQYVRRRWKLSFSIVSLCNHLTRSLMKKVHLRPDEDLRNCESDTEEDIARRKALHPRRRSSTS
Sequence of Death-associated protein kinase 1 (Homo sapiens) (P53355 whole entry, looked up): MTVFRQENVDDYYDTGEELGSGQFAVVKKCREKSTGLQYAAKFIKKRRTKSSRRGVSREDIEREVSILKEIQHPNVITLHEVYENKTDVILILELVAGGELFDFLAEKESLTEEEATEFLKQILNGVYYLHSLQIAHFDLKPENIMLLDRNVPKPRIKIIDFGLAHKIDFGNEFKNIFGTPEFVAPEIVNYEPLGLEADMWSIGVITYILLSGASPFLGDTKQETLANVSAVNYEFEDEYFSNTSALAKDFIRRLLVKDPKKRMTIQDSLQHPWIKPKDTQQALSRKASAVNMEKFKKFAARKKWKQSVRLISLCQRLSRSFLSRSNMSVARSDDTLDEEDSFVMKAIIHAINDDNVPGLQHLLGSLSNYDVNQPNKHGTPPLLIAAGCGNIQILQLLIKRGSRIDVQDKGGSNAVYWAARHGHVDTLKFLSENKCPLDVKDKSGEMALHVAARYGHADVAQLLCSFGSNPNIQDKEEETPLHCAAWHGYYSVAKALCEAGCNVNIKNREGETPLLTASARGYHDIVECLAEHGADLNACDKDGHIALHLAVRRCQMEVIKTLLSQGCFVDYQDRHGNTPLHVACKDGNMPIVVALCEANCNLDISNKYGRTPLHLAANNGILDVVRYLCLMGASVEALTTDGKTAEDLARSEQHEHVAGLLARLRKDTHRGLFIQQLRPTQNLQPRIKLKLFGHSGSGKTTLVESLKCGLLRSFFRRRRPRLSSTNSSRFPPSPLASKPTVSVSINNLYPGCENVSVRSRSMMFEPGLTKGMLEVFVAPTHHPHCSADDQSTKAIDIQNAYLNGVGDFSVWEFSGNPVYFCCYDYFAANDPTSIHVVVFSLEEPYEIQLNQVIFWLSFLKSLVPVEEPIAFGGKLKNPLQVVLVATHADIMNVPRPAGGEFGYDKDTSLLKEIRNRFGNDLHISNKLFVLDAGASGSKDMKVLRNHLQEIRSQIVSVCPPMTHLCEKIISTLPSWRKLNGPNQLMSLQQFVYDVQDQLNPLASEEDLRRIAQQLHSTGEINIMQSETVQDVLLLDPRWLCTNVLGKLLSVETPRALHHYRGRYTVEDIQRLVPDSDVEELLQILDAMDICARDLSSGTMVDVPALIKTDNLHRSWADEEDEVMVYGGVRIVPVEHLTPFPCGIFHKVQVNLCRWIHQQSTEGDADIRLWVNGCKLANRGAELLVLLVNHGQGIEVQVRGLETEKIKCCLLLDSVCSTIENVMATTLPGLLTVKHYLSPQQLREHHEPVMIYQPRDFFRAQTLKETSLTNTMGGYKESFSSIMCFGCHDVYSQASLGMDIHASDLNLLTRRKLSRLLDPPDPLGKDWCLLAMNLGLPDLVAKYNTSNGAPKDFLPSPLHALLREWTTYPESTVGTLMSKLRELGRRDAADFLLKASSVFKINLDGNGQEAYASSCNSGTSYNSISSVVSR

On to `Nc1n[nH]c2nnc(-c3c(-c4ccccc4)nn4ccccc34)cc12`, for which the residual activity was 88% in test [1]; 95% in test [2]; 99% in [3]; 128% in test [4]; 75% in [5]; 94% in test [6]. Besides, the residual activity in test [7] stood at 74%; in [8], 92%; in test [9], 75%; in [10], 83%; in test [11], 117%; in [12], 94%. Moreover, the residual activity in test [13] stood at 88%; in test [14] it was 96%; in test [15], 66%; in test [16] it was 91%; in test [17] it was 95%; in test [18], 94%.
Consider `CO[C@H]1C[C@@H]2CC[C@@H](C)[C@@](O)(O2)C(=O)C(=O)N2CCCC[C@H]2C(=O)O[C@H]([C@H](C)C[C@@H]2CC[C@@H](O)[C@H](OC)C2)CC(=O)[C@H](C)/C=C(\C)[C@@H](O)[C@@H](OC)C(=O)[C@H](C)C[C@H](C)/C=C/C=C/C=C/1C`, for which the residual activity in test [1] came out at 108%; in [2], 93%; in test [3] it was 110%; in [4], 137%; in test [5], 360%; in [6] it was 115%. Moreover, the residual activity in test [7] was 110%; in [8], 145%; in [9], 139%; in [10], 113%; in [11], 149%; in [12], 99%. Further, the residual activity in [13] was found to be 101%; in test [14], 84%; in test [15], 65%; in test [16], 110%; in test [17], 120%; in test [18], 103%.

(Values after ChEMBL document CHEMBL2218924, “A broad activity screen in support of a chemogenomic map for kinase signalling research and drug discovery” (Biochem J, 2013).)
